Source: the supplement of paper PMC7595190

Tested on: MV4-11
Assay: CellTox Green cytotoxicity fluorescence relative to DMSO vehicle (fold of vehicle RFU); higher = more cell death (loss of membrane integrity), active = 2 or more
Description: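 Paediatric AML cell lines (MV4-11, CMK, Kasumi-1; 4x10^4 cells/well, 96-well) treated with single compounds from the Selleckchem apoptosis library at 0.01, 0.1 and 1 µM. Cytotoxicity was read with CellTox Green (RFU, Ex 485/Em 520) at 24, 48 and 72 h and normalised to the 0.1% DMSO vehicle. Normalised RFU >= 2 was taken as a successful, cell-killing treatment.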

SMILES	CellTox Green cytotoxicity fluorescence (0.01 µM, 24 h)	CellTox Green cytotoxicity fluorescence (0.01 µM, 48 h)	CellTox Green cytotoxicity fluorescence (0.01 µM, 72 h)	CellTox Green cytotoxicity fluorescence (0.1 µM, 24 h)	CellTox Green cytotoxicity fluorescence (0.1 µM, 48 h)	CellTox Green cytotoxicity fluorescence (0.1 µM, 72 h)	CellTox Green cytotoxicity fluorescence (1 µM, 24 h)	CellTox Green cytotoxicity fluorescence (1 µM, 48 h)	CellTox Green cytotoxicity fluorescence (1 µM, 72 h)
CN1CCN(CCCNc2ncc(Cl)c(-c3cc4c(C(=O)NC5CC5)cccc4s3)n2)CC1	0.979 (inactive)	0.976 (inactive)	0.987 (inactive)	0.956 (inactive)	0.966 (inactive)	0.965 (inactive)	0.903 (inactive)	0.93 (inactive)	0.926 (inactive)
CC1(C)CCC(c2ccc(Cl)cc2)=C(CN2CCN(c3ccc(C(=O)NS(=O)(=O)c4ccc(N[C@H](CCN5CCOCC5)CSc5ccccc5)c(S(=O)(=O)C(F)(F)F)c4)cc3)CC2)C1 [Navitoclax]	0.946 (inactive)	1.02 (inactive)	1.07 (inactive)	1.04 (inactive)	1.41 (inactive)	1.67 (inactive)	1.32 (inactive)	2.56 (active)	2.63 (active)
CN[C@@H](C)C(=O)N[C@H](C(=O)N1CCC[C@H]1C(=O)Nc1snnc1-c1ccccc1)C1CCCCC1	1.01 (inactive)	0.97 (inactive)	0.974 (inactive)	0.988 (inactive)	0.993 (inactive)	1 (inactive)	1.01 (inactive)	1.03 (inactive)	1.04 (inactive)
COc1ccc(CCNCc2ccc(OCc3ccc(Cl)nc3)c(OC)c2)cc1OC	0.971 (inactive)	0.978 (inactive)	0.996 (inactive)	0.949 (inactive)	0.961 (inactive)	0.967 (inactive)	0.953 (inactive)	0.949 (inactive)	0.945 (inactive)
CN(C)CCCCC(=O)Nc1ccc(NC(=S)NC(=O)c2ccc(C(C)(C)C)cc2)cc1 [Tenovin-6]	1 (inactive)	0.993 (inactive)	0.989 (inactive)	0.986 (inactive)	0.964 (inactive)	0.952 (inactive)	1.02 (inactive)	1.02 (inactive)	1.05 (inactive)
